Data published in PubChem BioAssay (NCI).
The panel holds about 83,000 compounds, 20% with a hit somewhere; the sample as a whole holds those more often.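 Activity criterion: percent growth below 10, measured after cells in 96-well plates were exposed to a single compound concentration for 48 hours.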 The source made the active and inactive calls.

What follows are molecules tested on HL-60(TB) leukemia (assay: NCI-60 one-dose screen, 48 h (100 = growth as untreated, 0 = no growth, -100 = all killed)). Settings: 10 µM unless noted.

**Q.** For `Cc1ccc(NC(=O)Nc2cccnc2)cc1NC(=O)Nc1cccnc1`, which growth is on record?
**A.** 71.1% (inactive)

**Q.** How did the growth turn out when `N#Cc1ccccc1-c1ccc(Cn2c(-c3cscn3)nc3c(Cl)cccc32)cc1` was run?
**A.** 85.8% (inactive)

**Q.** Which growth does the source give for `COc1ccc(C(=O)N/N=C/c2cc(C(F)(F)F)ccc2Cl)cc1` here?
**A.** 100% (inactive)

**Q.** Which growth does the source give for `CN(Cc1ccccc1)c1nc(Cl)c(C2CC(c3ccc(Cl)cc3)=NN2c2cc(Cl)cc(Cl)c2)s1` (centres undefined) here?
**A.** 102% (inactive)
